Each structure is given as a SMILES string. Active and inactive are the calls of the source. How the source made its calls: active means hit-call score of the fitted dose curve at least 0.9, where 1 is the maximum; inactive means score below 0.9.

In PubChem BioAssay (EPA / NIEHS) one finds outcome and AC50 data, which are given here for six compounds.

A short description of assay [1]: ATG_E_Box_CIS: Attagene CIS-FACTORIAL HepG2 Assay for human Enhancer Box (E-box) (AID 2282936). The following applies: HepG2 E-box cis-reporter transcription, actives raise or lower the signal. The essentials: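 Measured 24 h post-dosing in HepG2 cells transfected with multiple cis-regulated reporter units, signal being reporter mRNA induction detected by fluorescent RT-PCR with capillary electrophoresis; gain or loss fitted against DMSO.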

The nature of assay [2]: ATG_M_61_CIS: Attagene CIS-FACTORIAL HepG2 Assay for M61 Transcription Factor (Internal Marker) (AID 2282937). The following applies: HepG2 Attagene CIS-FACTORIAL M61 internal marker reporter; actives raise or lower the signal. In outline:
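Multiplexed reporter mRNA assay, HepG2 human hepatoma cells, 24 h treatment. Signal: FAM-labelled, HpaI-digested RT-PCR fragments by CE. Fit: bidirectional, baseline DMSO.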

Assay [3] can be described thus: ATG_EGR_CIS: Attagene CIS-FACTORIAL HepG2 Assay for human Early Growth Response 1 (EGR1) (AID 2282938). The settings on record: HepG2 Attagene CIS-FACTORIAL EGR reporter mRNA; actives raise or lower the signal. The essentials: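 Multiplexed cis-reporter system in human hepatoma HepG2 cells, transiently transfected. Cells are dosed for 24 h; reporter transcripts are amplified, fluorescently tagged and sized by capillary electrophoresis, with DMSO as negative control.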

Assay [4] is described as follows: ATG_Ets_CIS: Attagene CIS-FACTORIAL HepG2 Assay for human Erythroblast Transformation Specific (ETS) (AID 2282941). The following applies: HepG2 ETS cis-reporter transcription, actives raise or lower the signal. The essentials:
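Endogenous transcription factor activity read as reporter mRNA via RT-PCR and capillary electrophoresis, with gain or loss fitted bidirectionally against DMSO. Human HepG2 liver cells, transiently transfected CIS reporter constructs, 24 h exposure.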

Assay [5] addresses Hepatocyte nuclear factor 3-beta (Homo sapiens) (UniProt Q9Y261). Put plainly: ATG_FoxA2_CIS: Attagene CIS-FACTORIAL HepG2 Assay for human Forkhead box A2 (FOXA2) (AID 2282942). The following applies: HepG2 cis-reporter transcription factor activity, 24 h; actives raise or lower the signal. In outline: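 Multiplexed cis-element reporter assay in transiently transfected HepG2. Twenty-four hours post-dosing, RNA was reverse-transcribed, amplified, FAM-labelled, HpaI-digested and separated by CE. Activity gain or loss relative to DMSO.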

A short description of assay [6]: ATG_FoxO_CIS: Attagene CIS-FACTORIAL HepG2 Assay for human Forkhead box O (FoxO) (AID 2282943). The following applies: HepG2 Attagene cis-reporter, FoxO element, mRNA; actives raise or lower the signal. In outline:
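HepG2 cells transiently transfected with cis-promoter-driven multiple reporter transcription units; 24 h after chemical dosing, reporter mRNA quantified by RT-PCR, fluorescent primer extension, HpaI digestion and capillary electrophoresis. Bidirectional fitting versus DMSO baseline.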

Assay [7] can be described thus: ATG_GLI_CIS: Attagene CIS-FACTORIAL HepG2 Assay for human Zinc Finger Protein GLI1 (AID 2282945). The following applies: HepG2, Attagene cis-factorial reporter mRNA, GLI element; actives raise or lower the signal. The essentials: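 HepG2 cells transiently transfected with cis-promoter multiplexed reporter units report endogenous transcription factor activity. After 24 h chemical exposure, reporter mRNA was quantified by RT-PCR, 6-FAM labelling, HpaI digestion and capillary electrophoresis, with bidirectional fitting against DMSO.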

A short description of assay [8]: ATG_ISRE_CIS: Attagene CIS-FACTORIAL HepG2 Assay for human Interferon Regulatory Factor 1 (IRF1) binding to an Interferon-Stimulated Response Element (ISRE) (AID 2282948). The following applies: HepG2 ISRE cis-reporter (Attagene), mRNA transcription readout; actives raise or lower the signal. The essentials:
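Endogenous transcription factor activity read as reporter transcript abundance via RT-PCR and capillary electrophoresis. HepG2 cells transiently transfected, 24 h chemical exposure. Gain or loss fitted against DMSO baseline.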

The nature of assay [9]: ATG_M_32_CIS: Attagene CIS-FACTORIAL HepG2 Assay for M32 Transcription Factor (Internal Marker) (AID 2282949).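 Further: background control marker of the multiplexed CIS panel rather than a real target.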 The following applies: HepG2 Attagene cis-factorial M32 reporter, mRNA; actives raise or lower the signal. The essentials: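 Transient MRTU transfection of HepG2; 24 h compound treatment; TriZol RNA, oligo(dT) RT, reporter PCR, 6-FAM primer extension, HpaI cut, CE. Gain/loss of signal vs DMSO.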

Assay [10] has as its target Hepatocyte nuclear factor 6 (Homo sapiens) (UniProt Q9UBC0). As to the kind of experiment: ATG_HNF6_CIS: Attagene CIS-FACTORIAL HepG2 Assay for human Hepatocyte Nuclear Factor 6 (HNF6) (AID 2282952). The settings on record: HepG2 Attagene cis-factorial HNF6 reporter transcription; actives raise or lower the signal. In outline:
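Readout: fluorescent reporter-transcript fragments resolved by capillary electrophoresis after RT-PCR, reflecting endogenous factor activity in transfected HepG2. Exposure 24 h. Gain or loss of signal fitted bidirectionally against DMSO.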

Assay [11] can be described thus: ATG_MRE_CIS: Attagene CIS-FACTORIAL HepG2 Assay for human Metal Responsive Element (MRE) (AID 2282954). The following applies: HepG2 MRE cis-reporter transcription, Attagene multiplex; actives raise or lower the signal. The essentials:
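Readout: capillary electrophoresis of 6-FAM-labelled, HpaI-digested RT-PCR reporter products. System: HepG2 cells carrying transient multiplexed cis reporters, dosed 24 h. Analysis: bidirectional fit, DMSO baseline.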

The nature of assay [12]: ATG_GATA_CIS: Attagene CIS-FACTORIAL HepG2 Assay for human GATA Binding Protein (AID 2282944). The following applies: HepG2 GATA cis-element reporter, Attagene multiplex mRNA; actives raise or lower the signal. The essentials:
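Transfected cis-reporter HepG2 cells were treated with chemicals for 24 hours. Total RNA was then converted to cDNA, amplified with reporter-specific primers and analysed by fluorescent capillary electrophoresis, using DMSO-treated wells as baseline.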

The nature of assay [13]: ATG_GRE_CIS: Attagene CIS-FACTORIAL HepG2 Assay for human Glucocorticoid Response Elements (GRE) (AID 2282947). The settings on record: HepG2 GRE cis-reporter, Attagene multiplex mRNA; actives raise or lower the signal. The essentials: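 HepG2, transient cis-reporter transfection, 24 h. Reporter mRNA: RT-PCR then CE, fluorescence. Fit both directions vs DMSO.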
Assay [14] can be described thus: ATG_M_06_CIS: Attagene CIS-FACTORIAL HepG2 Assay for M06 Transcription Factor (Internal Marker) (AID 2282950). The following applies: HepG2 Attagene CIS-FACTORIAL M06 internal marker reporter; actives raise or lower the signal. The essentials:
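Cells (HepG2, transiently carrying cis-driven reporter units) receive chemical for 24 h before RNA isolation. Reporter cDNA is PCR-amplified, FAM-labelled by primer extension, HpaI-digested and sized on a capillary analyser.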

For assay [15], the target named is Heat shock factor protein 1 (Homo sapiens) (UniProt Q00613). As to the kind of experiment: ATG_HSE_CIS: Attagene CIS-FACTORIAL HepG2 Assay for human Heat Shock Transcription Factor 1 (HSE) (AID 2282953). The following applies: HepG2 HSE cis-reporter, Attagene RNA transcription; actives raise or lower the signal. The essentials: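 Liver-derived HepG2 cells carry transiently introduced multiple reporter units governed by cis promoters. Reporter RNA measured 24 h post-dose through reverse transcription, PCR amplification, fluorescent labelling and capillary electrophoresis, normalised to DMSO.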

A short description of assay [16]: ATG_PBREM_CIS: Attagene CIS-FACTORIAL HepG2 Assay for human Phenobarbital-responsive Enhancer Module (PBREM) (AID 2282955). The following applies: HepG2 PBREM cis-reporter, Attagene multiplexed transcription; actives raise or lower the signal. The essentials: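 Multiplexed cis-reporter readout in human hepatoma HepG2 cells; PBREM-regulated transcript quantified after 24 h exposure by fluorescent RT-PCR fragment analysis. Signal changes up or down fitted relative to DMSO.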

A short description of assay [17]: ATG_ERE_CIS: Attagene CIS-FACTORIAL HepG2 Assay for Estrogen Response Element (ERE) (AID 2282940). The settings on record: HepG2 ERE cis-reporter, Attagene RNA transcript; actives raise or lower the signal. The essentials: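 Human liver cells (HepG2) bearing transiently transfected, promoter-regulated reporter units were exposed 24 h. Reporter mRNA induction was detected by capillary electrophoresis of labelled RT-PCR products and fitted bidirectionally to DMSO.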

Assay [18] addresses Bile acid receptor (Homo sapiens) (UniProt Q96RI1). As to the kind of experiment: ATG_IR1_CIS: Attagene CIS-FACTORIAL HepG2 Assay for human Nuclear Receptor Subfamily 1 Group H Member 4 (NR1H4), IR1 submotif (AID 2282946). The settings on record: IR1 reporter transcription, actives raise or lower the signal. The essentials:
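Readout: reporter transcript levels by RT-PCR with fluorescent capillary electrophoresis, from HepG2 cells transiently transfected with multiplexed cis-regulated reporters and dosed 24 h. Gain- or loss-of-signal fitted versus DMSO negative control.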

Assay [19] addresses Hypoxia-inducible factor 1-alpha (Homo sapiens) (UniProt Q16665). As to the kind of experiment: ATG_HIF1a_CIS: Attagene CIS-FACTORIAL HepG2 Assay for human Hypoxia Inducible Factor 1 (HIF1A) (AID 2282951). The following applies: HepG2 Attagene cis-factorial HIF1a reporter transcription; actives raise or lower the signal. The essentials:
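Cis-element reporter constructs were transiently transfected into HepG2 cells, which were treated for 24 h; reporter RNA was reverse-transcribed, amplified, labelled and resolved by capillary electrophoresis.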

Chain of Hepatocyte nuclear factor 6 (Homo sapiens) (Q9UBC0 whole entry, looked up, the tested form may be a part): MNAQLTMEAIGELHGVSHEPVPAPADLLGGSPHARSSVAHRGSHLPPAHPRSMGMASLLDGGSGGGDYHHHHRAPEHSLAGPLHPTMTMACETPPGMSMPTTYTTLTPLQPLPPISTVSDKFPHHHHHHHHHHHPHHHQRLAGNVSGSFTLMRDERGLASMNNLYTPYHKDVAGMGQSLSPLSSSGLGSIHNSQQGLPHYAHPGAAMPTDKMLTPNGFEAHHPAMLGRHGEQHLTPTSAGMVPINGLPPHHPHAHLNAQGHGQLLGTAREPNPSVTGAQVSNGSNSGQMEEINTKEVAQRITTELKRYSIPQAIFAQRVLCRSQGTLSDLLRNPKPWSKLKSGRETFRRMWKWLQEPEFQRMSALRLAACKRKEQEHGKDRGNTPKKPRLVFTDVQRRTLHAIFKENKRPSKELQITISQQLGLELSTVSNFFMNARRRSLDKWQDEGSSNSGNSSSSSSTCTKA
Chain of Heat shock factor protein 1 (Homo sapiens) (Q00613 whole entry, looked up): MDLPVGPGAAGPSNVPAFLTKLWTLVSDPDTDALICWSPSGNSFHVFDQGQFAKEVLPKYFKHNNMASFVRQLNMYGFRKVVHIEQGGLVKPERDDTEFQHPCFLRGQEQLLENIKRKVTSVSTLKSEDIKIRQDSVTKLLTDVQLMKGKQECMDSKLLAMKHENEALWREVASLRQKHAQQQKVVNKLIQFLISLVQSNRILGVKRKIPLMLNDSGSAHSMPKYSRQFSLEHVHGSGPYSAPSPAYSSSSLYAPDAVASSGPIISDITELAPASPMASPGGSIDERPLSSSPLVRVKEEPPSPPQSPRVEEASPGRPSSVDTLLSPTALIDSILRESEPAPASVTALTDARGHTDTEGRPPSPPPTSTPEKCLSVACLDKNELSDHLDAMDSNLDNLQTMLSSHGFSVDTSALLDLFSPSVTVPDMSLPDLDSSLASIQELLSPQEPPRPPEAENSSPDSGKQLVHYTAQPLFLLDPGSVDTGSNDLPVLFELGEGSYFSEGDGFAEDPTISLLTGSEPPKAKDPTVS
Chain of Hepatocyte nuclear factor 3-beta (Homo sapiens) (Q9Y261 whole entry, looked up): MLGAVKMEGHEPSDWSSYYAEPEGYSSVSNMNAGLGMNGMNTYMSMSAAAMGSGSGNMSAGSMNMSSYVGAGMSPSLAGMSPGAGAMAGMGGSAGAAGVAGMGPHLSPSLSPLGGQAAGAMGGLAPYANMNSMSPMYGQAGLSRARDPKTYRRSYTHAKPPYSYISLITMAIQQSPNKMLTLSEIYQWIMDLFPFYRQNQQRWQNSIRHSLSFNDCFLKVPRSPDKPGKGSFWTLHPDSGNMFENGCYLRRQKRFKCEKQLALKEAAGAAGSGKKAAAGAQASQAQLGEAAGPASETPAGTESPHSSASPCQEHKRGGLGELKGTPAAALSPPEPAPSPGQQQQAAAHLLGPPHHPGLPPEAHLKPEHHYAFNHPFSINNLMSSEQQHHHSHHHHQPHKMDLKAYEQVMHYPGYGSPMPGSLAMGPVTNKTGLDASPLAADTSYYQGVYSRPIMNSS
Chain of Hypoxia-inducible factor 1-alpha (Homo sapiens) (Q16665 whole entry, looked up): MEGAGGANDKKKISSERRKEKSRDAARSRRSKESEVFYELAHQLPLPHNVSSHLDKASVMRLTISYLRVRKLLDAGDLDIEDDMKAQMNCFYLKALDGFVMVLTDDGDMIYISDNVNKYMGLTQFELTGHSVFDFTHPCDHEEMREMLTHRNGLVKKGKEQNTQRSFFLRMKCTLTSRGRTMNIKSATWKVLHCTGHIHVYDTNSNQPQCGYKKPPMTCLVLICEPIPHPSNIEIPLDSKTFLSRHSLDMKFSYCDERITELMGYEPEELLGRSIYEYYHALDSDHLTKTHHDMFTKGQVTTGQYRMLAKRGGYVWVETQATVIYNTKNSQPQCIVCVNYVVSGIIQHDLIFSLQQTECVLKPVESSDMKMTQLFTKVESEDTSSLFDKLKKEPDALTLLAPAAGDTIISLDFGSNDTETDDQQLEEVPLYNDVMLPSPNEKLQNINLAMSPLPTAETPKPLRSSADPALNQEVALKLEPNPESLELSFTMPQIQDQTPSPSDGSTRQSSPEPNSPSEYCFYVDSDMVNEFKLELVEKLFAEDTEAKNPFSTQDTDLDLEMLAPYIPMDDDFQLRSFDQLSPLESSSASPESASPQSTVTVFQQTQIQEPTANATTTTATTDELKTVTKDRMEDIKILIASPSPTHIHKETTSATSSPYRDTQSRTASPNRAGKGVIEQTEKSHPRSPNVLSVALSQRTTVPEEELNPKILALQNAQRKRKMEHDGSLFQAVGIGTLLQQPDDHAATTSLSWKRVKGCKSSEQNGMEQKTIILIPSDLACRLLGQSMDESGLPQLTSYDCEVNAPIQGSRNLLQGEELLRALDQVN
Chain of Bile acid receptor (Homo sapiens) (Q96RI1 whole entry, looked up): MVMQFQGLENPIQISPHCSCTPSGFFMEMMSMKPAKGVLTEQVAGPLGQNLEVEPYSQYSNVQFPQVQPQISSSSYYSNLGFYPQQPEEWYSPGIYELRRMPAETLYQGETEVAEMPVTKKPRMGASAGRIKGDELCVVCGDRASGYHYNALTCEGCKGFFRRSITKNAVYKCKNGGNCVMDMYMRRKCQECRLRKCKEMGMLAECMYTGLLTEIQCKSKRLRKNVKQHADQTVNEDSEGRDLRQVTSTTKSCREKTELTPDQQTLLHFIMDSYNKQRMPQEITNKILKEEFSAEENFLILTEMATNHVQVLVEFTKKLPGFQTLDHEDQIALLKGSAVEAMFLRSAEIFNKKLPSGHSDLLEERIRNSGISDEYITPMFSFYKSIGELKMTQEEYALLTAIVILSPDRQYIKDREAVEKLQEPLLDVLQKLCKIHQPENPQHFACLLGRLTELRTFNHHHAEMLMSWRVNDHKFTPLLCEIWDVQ

By AC50 is commonly meant the concentration giving half of the maximal activity seen. Consider `C[C@H]1C[C@@H]2[C@H]([C@@H](O)C[C@@]3(C)[C@H]2CC[C@]3(O)C(=O)CO)[C@@]2(C)C=CC(=O)C=C12`, for which the result in assay [1], in [2], in [3], in assay [4], in [5] and in assay [6] was inactive. Also, the outcome in assay [7], in [8], in [10] and in [11] was inactive. For the same compound, in [9], the AC50 was 131 µM (active).

Regarding `CCCCC(CC)COCCC#N` (stereo not drawn), the result in assay [1], in assay [2], in assay [3], in assay [4], in [5] and in assay [6] was inactive. For the same compound, the result in assay [12], in assay [7], in assay [13], in [8], in assay [9] and in [14] was inactive. Also, the compound was classed as inactive in [10], in assay [15], in assay [11] and in assay [16].

As to `O=C(O)c1cn(C2CC2)c2cc(N3CCNCC3)c(F)cc2c1=O`, the result in [1], in [2], in assay [3], in assay [17], in assay [4] and in assay [5] was inactive. In addition, the outcome in assay [6], in [12], in [7], in assay [13], in assay [8] and in assay [9] was inactive. For the same compound, the compound was called inactive in assay [14], in assay [15] and in [11].

`Clc1ccc(Cl)c(Cl)c1Cl`: the outcome in [1], in assay [2], in assay [3], in assay [5], in [6] and in assay [12] was inactive. The compound was called inactive in assay [18], in [13], in [8], in assay [9], in [14] and in [19]. Moreover, the call in assay [10], in assay [15], in assay [11] and in assay [16] was inactive.

Turning to `CC(=O)[C@H]1CC[C@H]2[C@@H]3CC=C4C[C@@H](O)CC[C@]4(C)[C@H]3CC[C@]12C`, the outcome in [1], in assay [2], in [3], in assay [4], in [5] and in [6] was inactive. Further, the result in assay [12], in [7], in assay [18], in assay [9], in [14] and in assay [19] was inactive. Further, the compound was classed as inactive in [10], in assay [15], in assay [11] and in assay [16]. Further, the half-maximal activity concentration (AC50) was 2.32 µM (active) in assay [17] and 36 µM (active) in assay [8].

In the case of `COC(=O)Cc1cccc2ccccc12`, the result in assay [1], in assay [2], in assay [3], in assay [17], in [4] and in assay [5] was inactive. Further, the result in assay [6], in assay [12], in assay [7], in [13], in assay [8] and in [14] was inactive. The compound was classed as inactive in assay [19], in assay [10], in assay [15], in [11] and in [16].
